A selection: hits, their analogues and other compounds. The true share with any hit is near 4.7%.
TGFb inhibitor: TGF-b pathway inhibition; Potency, µM (series often up to 46.1 µM), hits mostly inhibitors; 410,000 tested, 1.2% active; HepG2 CAGA-GFP TGF-b/SMAD3 reporter, GFP fluorescence, 18 h; TGF-beta stimulated, 500 pg/mL final; also: nearly all actives have a fitted effect of over 65% in size
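Cell-based qHTS in HEPG2 carrying a CAGA-GFP Smad reporter; compounds added before 500 pg/mL final TGF-beta, 18 h incubation at 37 degrees C, GFP fluorescence quantified per cell by imaging cytometry.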
ATXN2 expr inh: reduces ATXN2 reporter expression in HEK-293 cells | HEK-293 ATXN2-luciferase reporter, luminescence, 24 h | Potency, µM (doses to about 57 µM), actives largely listed as inhibitors | 360,000 tested, 0.72% active | AID 1745845; also: nearly all actives have a fitted effect of over 55% in size
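ATXN2-luciferase reporter cells (luciferase flanked by upstream and downstream ATXN2 gene portions) were treated 24 h at 37 °C with compounds at up to 57 uM. SteadyGlo luminescence gave expression; GF-AFC fluorescence gave viability.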
S2 tox: reduces viability in counter-screen for ATXN expression inhibitors | AID 651635 | Potency, µM (highest dose often 56.7 µM), hits mostly cytotoxic | 400,000 tested, 0.49% active | S2 cells (HEK-293 line with an ATXN2-luciferase reporter) viability, CellTiter-Fluor protease fluorescence, 24 h; also: nearly all actives have a fitted effect of over 40% in size
DRD3 antagonist: blocks the human D3 dopamine receptor; max response, negative = inhibition, %; 360,000 tested, 2.5% active; D3R cells, DiscoveRx beta-arrestin luminescence, antagonist mode; active compounds read low; in the data active = max response below about -50%; inconclusive = no clear call, values can overlap the other calls
Target sequence (P35462 whole entry, looked up): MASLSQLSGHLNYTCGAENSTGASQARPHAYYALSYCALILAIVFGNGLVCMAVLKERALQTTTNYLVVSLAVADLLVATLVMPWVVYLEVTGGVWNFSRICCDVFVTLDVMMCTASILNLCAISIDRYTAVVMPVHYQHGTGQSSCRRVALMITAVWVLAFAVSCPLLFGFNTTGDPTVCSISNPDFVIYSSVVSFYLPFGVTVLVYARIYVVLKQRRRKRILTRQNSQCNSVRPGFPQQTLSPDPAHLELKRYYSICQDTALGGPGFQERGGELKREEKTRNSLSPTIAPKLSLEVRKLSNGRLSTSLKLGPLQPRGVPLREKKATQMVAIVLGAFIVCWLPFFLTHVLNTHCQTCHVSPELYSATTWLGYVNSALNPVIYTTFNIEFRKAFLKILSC
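Cells expressing the human receptor were seeded at 1500 cells/well, incubated overnight at 37 degrees C in 5% CO2, then exposed to library compounds with dopamine controls for 90 minutes at 37 degrees C before luminescent detection.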
HepG2 tox-1: HepG2 cytotoxicity, counter-screen for TGF-b inhibitors; Potency, µM (titrated, usually from 46.1 µM), actives largely listed as cytotoxic; AID 588856; 410,000 tested, 0.76% active; HepG2 CAGA-GFP viability, ATP luminescence, 18 h
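CellTiter-Glo luminescence gave cytotoxicity after 18 hours at 37 degrees C. The cells were HepG2 CAGA-GFP in 1% FBS DMEM, stimulated with 500 pg/mL TGF-beta after compound addition. %Activity was normalised to no-cell wells (complete cell-killing) and DMSO (no toxicity), and curves were fitted and classified.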
D3 ag: D3 dopamine receptor (human) agonism | P35462 | D3R DiscoveRx beta-arrestin cells, luminescence, 90 min | max activation, % | 410,000 tested, 0.58% active; in the data active = max activation above about 30%
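Cells at 1500/well, incubated overnight, then treated with pinned compounds (dopamine as control) for 90 min at 37 degrees C. DiscoveRx reagent added for 30 - 60 minutes at room temperature; luminescence read.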
TGFb CAGA inh: confirmation of TGF-b signaling inhibitors in HepG2 reporter cells | shares compounds with TGFb inhibitor | HepG2 CAGA-GFP TGF-b reporter, GFP fluorescence, 18 h; cells stimulated with TGF-beta, 500 pg/mL | Potency, µM (titrated, usually from 46.1 µM), hits mostly inhibitors | 1,600 tested, 63% active | AID 720534; also: nearly all actives have a fitted effect of over 65% in size
HepG2 tox-2: HepG2 cytotoxicity, TGF-b inhibitor counterscreen. shares compounds with TGFb inhibitor. HepG2 CAGA-GFP viability, ATP luminescence, 18 h; cells stimulated with TGF-beta, 500 pg/mL. Potency, µM (series often up to 46.1 µM), actives largely listed as inhibitors. 1,600 tested, 27% active; also: nearly all actives have a fitted effect of over 70% in size
TGFb CCL64 inh: blocks TGF-b signaling in CCL64 reporter cells; shares compounds with TGFb inhibitor; CCL64 CAGA-GFP reporter, TGF-b stimulated, GFP fluorescence, 18 h; Potency, µM (series often up to 46.1 µM), actives largely listed as inhibitors; 1,600 tested, 41% active; AID 720536; also: nearly all actives have a fitted effect of over 65% in size
TGFb COP inh: blocks TGF-b signaling in HepG2 COP reporter | shares compounds with TGFb inhibitor | HepG2 COP-GFP TGF-b reporter, GFP fluorescence, 18 h; cells stimulated by added recombinant TGF-beta | Potency, µM (highest dose often 46.1 µM), hits mostly inhibitors | 1,600 tested, 3% active | AID 720537; also: nearly all actives have a fitted effect of over 70% in size
Each line names hits and unclear results; the compound was inactive in the other large screens (follow-up assays come after a bar, where shown). Unless noted, calls follow the shape of the dose curve; as a rule, active = well fitted curve in the direction sought with a large enough effect; inconclusive = small, poorly fitted or top-dose-only effect, or another doubt; inactive = no such curve, though single readings can be large; an effect the other way counts as inactive or inconclusive.

O=C(Nc1ccc(N2CCN(c3ncccc3C(F)(F)F)CC2)nc1)c1cccs1	TGFb inhibitor 4µM, ATXN2 expr inh 34µM, S2 tox inconclusive | TGFb CAGA inh inconclusive | HepG2 tox-2 inconclusive | TGFb CCL64 inh inconclusive | TGFb COP inh inactive
COc1ccc(C(=O)N(Cc2ccc(N(C)C)cc2)Cc2ccco2)cc1Cl	none (no result: TGFb inhibitor, ATXN2 expr inh, S2 tox, DRD3 antagonist)
CC(C)C[C@H]1CNC(=S)N1C[C@H]1CCCN1C[C@H](Cc1ccc(O)cc1)N1C[C@H](CC(C)C)N(CC2CCCCCC2)C1=S	TGFb inhibitor 6.31µM, ATXN2 expr inh inconclusive, S2 tox 10µM, DRD3 antagonist -64.7 | TGFb CAGA inh 4.61µM | HepG2 tox-2 inconclusive | TGFb CCL64 inh 10.3µM | TGFb COP inh inactive
O=[N+]([O-])c1c(Nc2ccccn2)cc(Cl)c2nonc12	TGFb inhibitor 3.16µM, ATXN2 expr inh 28.2µM, S2 tox inconclusive, DRD3 antagonist -85.8 | TGFb CAGA inh 4.61µM | HepG2 tox-2 4.61µM | TGFb CCL64 inh 4.61µM | TGFb COP inh 5.17µM
O=C(CNC(=O)c1ccco1)OCC(=O)c1ccc(Cl)cc1	none (no result: ATXN2 expr inh)
Cc1ccc(C(=O)C2CCN(CC(=O)Nc3nc(C)cs3)CC2)cc1	TGFb inhibitor inconclusive | TGFb CAGA inh 18.4µM | HepG2 tox-2 inactive | TGFb CCL64 inh inactive | TGFb COP inh inactive
COc1cc(NC(=O)c2ccc(C(=O)Nc3cc(OC)c(Cl)cc3OC)cc2)c(OC)cc1Cl	none (no result: DRD3 antagonist)
CN(C)c1cc(Nc2ccc(O)cc2)c([N+](=O)[O-])c2nonc12	S2 tox inconclusive
Cc1cccc(N2CCN(C(=O)c3ccc(S(=O)(=O)N(C)c4ccccc4)cc3)CC2)c1C	TGFb inhibitor 5.62µM | TGFb CAGA inh 9.2µM | HepG2 tox-2 inactive | TGFb CCL64 inh inconclusive | TGFb COP inh inactive
COc1ccc(Nc2nc(OC)nc(OC)n2)cc1	none (no result: ATXN2 expr inh)
COc1ccccc1Cn1c(CNS(=O)(=O)c2ccc(C(C)C)cc2)nc2cccnc21	TGFb inhibitor inconclusive (no result: ATXN2 expr inh, S2 tox, DRD3 antagonist)
O=C(NCCCCc1ccccc1)c1ccccc1	none
CCCN1C(=O)/C(=c2\sc3nc(=O)c(Cc4ccc(C)cc4)nn3c2=O)c2ccccc21	none
Cc1cccc(N2CCN(C(=O)C3COc4ccccc4O3)CC2)c1C (centres undefined)	TGFb inhibitor 11.2µM (no result: ATXN2 expr inh) | TGFb CAGA inh 16.4µM | HepG2 tox-2 inactive | TGFb CCL64 inh inconclusive | TGFb COP inh inactive
CC(=O)N1CCc2c(sc3c2c(=O)n(CCc2ccccc2)c(=O)n3Cc2ccccc2C)C1	TGFb inhibitor inconclusive, ATXN2 expr inh inconclusive, S2 tox inconclusive (no result: DRD3 antagonist)
Cc1c(C(=O)N2CCCCC2)sc2ncnc(NCCN(C)C)c12	none (no result: TGFb inhibitor, ATXN2 expr inh, DRD3 antagonist, HepG2 tox-1, D3 ag)

Screening data: PubChem, National Center for Advancing Translational Sciences (NCATS)
